# Experimental data: PubChem BioAssay (NCI)
# The panel holds about 83,000 compounds, 20% with a hit somewhere; the sample as a whole holds those more often.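 Growth was measured after 48 h exposure to one concentration of compound in 96-well plates. Values under 10 count as active.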 Values without a mark were called inactive. Activity calls are given as the source filed them.
# Test system: U251 CNS
# Test: NCI-60 one-dose screen, 48 h (100 = growth as untreated, 0 = no growth, -100 = all killed)
# Settings: 10 µM
# Description: Growth inhibition of the U251 human tumor cell line is measured as a screen for anti-cancer activity. Cells are grown in 96 well plates and exposed to the test compound for 48 hours. Compounds are tested at a single concentration, which is 10^-5 M for most compounds. The reported endpoint is percent growth (GI% or GIPRCNT), where numbers from 0 - 100% represent growth inhibition, and numbers from -100% - 0 represent cell death. For example, a value of 40 represents 60% growth inhibition. A value of 0 means no net growth occurred over the course of the experiment. A value of -40 indicates 40% of cells at the beginning of the experiment died by the end of the experiment. A value of -100 means all cells are dead at the end of the experiment.
# NCI-60 Human Tumor Cell Lines Screen was performed using the standard one-dose NCI protocol, which is described in more detail at https://dtp.cancer.gov/discovery_development/nci-60/default.htm.
# Compounds with GIPRCNT values below 10 were considered active. Activity score was based on GIPRCNT using the following formula: […]
# Score is 0 for GIPRCNT values of 100 or above, 50 for GIPRCNT values of 0, and 100 for GIPRCNT values of -100.
row,Compound,growth
1,O=C(Nc1ccc(NS(=O)(=O)c2ccc(F)cc2)cc1)C12CC3CC(CC(C3)C1)C2,91.3%
2,NC1=NC(c2ccccc2)C2=C(N1)/C(=C/c1ccccc1)CCC2 (stereo not given),34.8%
3,CC(=O)COc1ccc(Cl)cc1Cl,97.9%
4,C=CCSC(CC)(CC)C(=O)NC,101%
5,O=C1c2ccccc2C(=O)c2c1ccc(C(Br)Br)c2Cl,-26% (active)
6,COc1cc(-c2nn(-c3cccc(NC(=O)CCNc4ccc(N5CCOCC5)cc4)c3)cc2-c2ccncc2)ccc1Cl,24%
7,CCOc1ccccc1/C=N/N1CCCCCC1,103%
8,Nc1nc(Cl)nc2c1ncn2C1O[C@H](CO)[C@@H](O)[C@@H]1F (stereo not given in full),27%
9,N#Cc1cnn(C(=O)c2nn(-c3ccc(Cl)cc3)cc2O)c1N,22%
10,c1ccc(CSc2ncccc2-c2nnc(SCCN3CCOCC3)o2)cc1,117%
11,O=C1c2ccccc2C(=O)c2c1ccc(C(Br)Br)c2[N+](=O)[O-],9.58% (active)
12,CC(=O)/C(=C/c1ccc(Br)cc1)C(=O)c1ccccc1,66.9%
13,CC[C@@H](C(=O)[C@@H](C)[C@@H](O)[C@H](C)[C@@H]1O[C@@H]([C@@H](CC)C(=O)N(CC)CC)CC[C@@H]1C)C1O[C@]2(C=CC(=O)[C@]3(CC[C@@](C)([C@H]4CC[C@](O)(CC)[C@H](C)O4)O3)O2)[C@H](C)C[C@@H]1C (stereo not given in full),6.72% (active)
14,CN(C)CCOc1ccccc1NC1=C(Cl)C(=O)C(Nc2ccccc2OCCN(C)C)=C(Cl)C1=O,68.6%
15,Cc1ccc(/C=C/C(=O)C(=O)/C=C/c2ccc(C)cc2)cc1,93%
16,CCc1ccc(-c2ccc(-n3nc(C)c4c(N)nc(Cc5ccccc5)nc43)cc2)cc1,68%
17,CC(C)c1ccc(C(C)C(=O)N(CC2=C(C(C)c3ccccn3)c3ccccc3C2)C(C)C)cc1 (stereo not given),36%
18,Cc1ccc(N=Nc2ccccc2)cc1,101%
19,CC(=O)OC1C=CC(OC(C)=O)O1 (stereo not given),88.6%
20,Cc1cc(Cl)ccc1Nc1nc(C(F)(F)F)ccc1C(=O)N/N=C/c1cccc(O)c1,30.5%

row,Compound,growth
1,Oc1ccc(-c2[nH]c3ccccc3c2-c2nc3ccccc3o2)cc1,60.9%
2,C=C/C(C)=C/C[C@]1(C)[C@H](C)[C@@H](OC(=O)CCC)[C@H](O)[C@@]23C(=C[C@H](OC)C[C@@H]12)[C@@H](OC(=O)CCC)O[C@H]3OC(C)=O,-22% (active)
3,COc1cc(CNC(=O)C2CSC3(C)c4ccccc4C(=O)N23)cc(OC)c1OC (stereo not given),82.7%
4,CCN(CC)CCOc1cccc2c1C(=O)c1ccccc1C2=O,93.4%
5,O=c1oc2c(cc1-c1ccc(F)cc1)C(O)Oc1ccccc1-2 (stereo not given),67.4%
6,COc1cc(C(=O)n2nc(-c3cc(OC)c(OC)c(OC)c3)nc2N)cc(OC)c1OC,97.3%
7,O=[N+]([O-])c1ccc2ncccc2c1Cl,35.9%
8,Cc1c(Cl)cccc1NC(=O)CN1CCOCC1,106%
9,C#CCOc1c(OC)cc(C(=O)/C(C)=C/c2cccc(N=[N+]=[N-])c2)cc1OC,18.7%
10,CC1CCCC(C(=O)O)C1C(=O)O (stereo not given),86%
11,OCC1OC2C(NC(=S)N2c2ccccc2)C(O)C1O (stereo not given),97.5%
12,CN1C(C(=O)Nc2ccccn2)=C(O)c2sc(Cl)cc2S1(=O)=O,95.4%
13,O=C1c2c(c(=O)[nH]c3ccccc23)CCN1Cc1ccccc1,103%
14,CCOc1ccccc1/C=N\N=C(\N)N/N=C/c1ccccc1OCC,38.3%
15,O=C(CCl)Nc1ccc(Cc2ccc(NC(=O)CCl)cc2)cc1,-85.7% (active)
16,CC(=O)Nc1ccc(S(=O)(=O)N/N=C(\C)c2ccc(C)cc2C)cc1,104%
17,O=C(Nc1cc(Cl)cc2c1-c1ccc(Cl)cc1C2O)C(Cl)Cl (stereo not given),78.4%
18,Cc1ccc(-n2nnnc2N)c(C)c1,99.5%
19,NC(CSC(c1ccccc1)(c1ccccc1)c1cccc2ccccc12)C(=O)O (stereo not given),93%
20,CCC(C)[C@H](NC(C)=O)C(=O)N[C@@H](CCCNC(=N)N)C(=O)N[C@@H](CCCCN)C(=O)N[C@@H](CC1CCC(O)CC1)C(=O)NC(C(=O)N[C@@H](CCSC)C(=O)N[C@@H](CCCNC(=N)N)C(=O)N[C@@]1(C)CCC/C=C\CCC[C@@](C)(C(=O)NC(C(=O)N[C@@H](CCC(=O)O)C(=O)N[C@@H](CC(C)C)C(=O)N[C@H](C(=O)N[C@@H](CCC(=O)O)C(N)=O)C(C)C)[C@@H](C)O)NC(=O)[C@H](CCC(N)=O)NC(=O)[C@H](CC(C)C)NC(=O)[C@H](CC(C)C)NC1=O)[C@@H](C)O (stereo not given in full),98.9%
